In PubChem BioAssay (NCATS):
Unmarked numbers belong to inactive results. Records with an inconclusive call do not appear. A call without a number means that no potency is given here. Calls of active or inactive are those of the source. Unless noted, calls come from the whole dose curve; as a rule, active = well fitted curve in the direction sought with a large enough effect; inconclusive = small, poorly fitted or top-dose-only effect, or another doubt; inactive = no such curve, though single readings can be large; an effect the other way counts as inactive or inconclusive.

Key:
[1] = molecular target: Glucocorticoid receptor (Homo sapiens) (UniProt P04150); assay: GR-GFP Redistribution (AID 450;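 active = compounds whose dose series gives a full or clear partial fitted curve of increased nuclear translocation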; note: potency is the fitted concentration of half-maximal effect); details: U2OS GR-GFP nuclear translocation, laser cytometry, 2 h
[2] = molecular target: Glucocorticoid receptor (Homo sapiens) (UniProt P04150); assay: GR-EFC Redistribution (AID 451; calls by dose curve; note: potency is the fitted concentration of half-maximal effect); details: CHO-K1 GR-EFC translocation, beta-gal luminescence, 2 h
Outline: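 CHO-K1 cells expressing nuclear EA and GR-ED fragments of b-gal; compounds titrated up to 46 uM final, 2 h at 37 C. GR nuclear translocation read as complemented b-gal luminescence after 1 h RT detection.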

[3] = molecular target: Mitogen-activated protein kinase 10 (Mus musculus) (UniProt Q61831); assay: JNK3 AlphaScreen Assay (AID 530; active = well fitted curve in either direction with a large enough effect, not every such curve was filed as active;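 note: kinase came from lysate of stimulated human HepG2 cells; signal reports phosphorylation of biotinylated GST-cJun 1-79 at Ser73 with 10 µM ATP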); details: JNK3 lysate, c-Jun phosphorylation; series mostly up to 57.1 µM
Outline: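 Activity was read by AlphaScreen after JNK3-containing HepG2 lysate (cytokine pre-activated) phosphorylated biotinylated GST-cJun with 10 uM ATP at room temperature. Phospho-Ser73 cJun antibody with Protein-A acceptor beads provided detection.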

[4] = molecular target: 3',5'-cyclic-AMP phosphodiesterase 4B (Homo sapiens) (UniProt Q07343); assay: qHTS Assay for Inhibitors of PDE-IV (AID 607; active = well fitted activation curve with a large enough effect in the main read-out, with a control signal flat, not every such curve was filed as active); details: HEK293 ACTOne CNG channel cells, membrane potential fluorescence; series mostly up to 22.9 µM
Outline: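 Cell-based read-out of cAMP via a modified cyclic nucleotide-gated channel and membrane potential dye (535/590 nm) in HEK293 cells expressing PDE4 endogenously. Compounds tested up to 22.9 uM final; 100 uM RO 20-1724 reference.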

[5] = molecular target: Cytochrome P450 2D6 (Homo sapiens) (UniProt P10635); assay: qHTS Assay for Inhibitors and Substrates of Cytochrome P450 2D6 (AID 891); details: recombinant CYP2D6, luciferin-ME EGE luminescence; series mostly up to 57.1 µM; note: nearly all actives have a fitted effect of over 60% in size; note: potency is the fitted concentration of half-maximal effect
Outline: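 Luminescent read-out of luciferin formed by 5 nM human CYP2D6 demethylating 30 uM Luciferin-ME EGE (Km level) over 60 min at room temperature after NADPH regeneration addition. Data normalized to full inhibition by 1.43 uM quinidine.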

[6] = molecular target: Cytochrome P450 2C9 (Homo sapiens) (UniProt P11712); assay: qHTS Assay for Inhibitors and Substrates of Cytochrome P450 2C9 (AID 883); details: recombinant CYP2C9, luciferin-H luminescence, 60 min; series mostly up to 57.1 µM; note: nearly all actives have a fitted effect of over 60% in size
Outline: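 10nM CYP2C9 + 100uM Luciferin-H (=KM), 25mM KPO4; cpd 10 min 37C; NADPH regen, 60 min 37C; stop/detect with P450 Glo-Buffer 20 min; luminescence. Norm. to 57uM sulphaphenazole as full inhibition.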

[7] = molecular target: Cytochrome P450 2C19 (Homo sapiens) (UniProt P33261); assay: qHTS Assay for Inhibitors and Substrates of Cytochrome P450 2C19 (AID 899); details: recombinant CYP2C19, luciferin-H EGE luminescence; series mostly up to 57.1 µM; note: nearly all actives have a fitted effect of over 60% in size
Outline: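 Luminescent read-out of luciferin formed from Luciferin-H EGE (10uM, equal to KM). Enzyme 5nM in 50mM KPO4; compound added, 10 min at 37C, then NADPH regenerating system for 60 min at 37C. Full inhibition defined by 57uM ketoconazole.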

[8] = molecular target: Cytochrome P450 3A4 (Homo sapiens) (UniProt P08684); assay: qHTS Assay for Activators of Cytochrome P450 3A4 (AID 885); details: recombinant CYP3A4, Luciferin-PPXE luminescence, 60 min; series mostly up to 57.1 µM; note: nearly all actives have a fitted effect of over 65% in size
Outline: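 Luminescent readout of luciferin formed from 25 uM Luciferin-PPXE (KM level) by 20 nM CYP3A4 in 200 mM KPO4, with 60 min NADPH-driven reaction at room temperature after 10 min compound exposure. Ketoconazole (57 uM) defined 100% inhibition.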

Chain of Cytochrome P450 2C9 (Homo sapiens) (P11712 whole entry, looked up): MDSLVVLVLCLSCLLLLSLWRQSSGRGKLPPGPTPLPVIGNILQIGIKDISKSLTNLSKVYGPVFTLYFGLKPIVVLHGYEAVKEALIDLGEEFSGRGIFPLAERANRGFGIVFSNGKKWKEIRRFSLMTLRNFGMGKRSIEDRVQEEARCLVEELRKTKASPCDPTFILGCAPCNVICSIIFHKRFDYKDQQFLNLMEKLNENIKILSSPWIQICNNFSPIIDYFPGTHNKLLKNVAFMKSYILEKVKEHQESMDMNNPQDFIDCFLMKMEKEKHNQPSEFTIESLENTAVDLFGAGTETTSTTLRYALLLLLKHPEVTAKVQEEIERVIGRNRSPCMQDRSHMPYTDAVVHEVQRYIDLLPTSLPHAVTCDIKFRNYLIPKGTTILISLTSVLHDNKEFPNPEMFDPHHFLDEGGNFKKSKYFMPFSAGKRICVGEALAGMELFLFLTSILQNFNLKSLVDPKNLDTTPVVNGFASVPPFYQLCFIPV
Chain of Glucocorticoid receptor (Homo sapiens) (P04150 whole entry, looked up, the tested form may be a part): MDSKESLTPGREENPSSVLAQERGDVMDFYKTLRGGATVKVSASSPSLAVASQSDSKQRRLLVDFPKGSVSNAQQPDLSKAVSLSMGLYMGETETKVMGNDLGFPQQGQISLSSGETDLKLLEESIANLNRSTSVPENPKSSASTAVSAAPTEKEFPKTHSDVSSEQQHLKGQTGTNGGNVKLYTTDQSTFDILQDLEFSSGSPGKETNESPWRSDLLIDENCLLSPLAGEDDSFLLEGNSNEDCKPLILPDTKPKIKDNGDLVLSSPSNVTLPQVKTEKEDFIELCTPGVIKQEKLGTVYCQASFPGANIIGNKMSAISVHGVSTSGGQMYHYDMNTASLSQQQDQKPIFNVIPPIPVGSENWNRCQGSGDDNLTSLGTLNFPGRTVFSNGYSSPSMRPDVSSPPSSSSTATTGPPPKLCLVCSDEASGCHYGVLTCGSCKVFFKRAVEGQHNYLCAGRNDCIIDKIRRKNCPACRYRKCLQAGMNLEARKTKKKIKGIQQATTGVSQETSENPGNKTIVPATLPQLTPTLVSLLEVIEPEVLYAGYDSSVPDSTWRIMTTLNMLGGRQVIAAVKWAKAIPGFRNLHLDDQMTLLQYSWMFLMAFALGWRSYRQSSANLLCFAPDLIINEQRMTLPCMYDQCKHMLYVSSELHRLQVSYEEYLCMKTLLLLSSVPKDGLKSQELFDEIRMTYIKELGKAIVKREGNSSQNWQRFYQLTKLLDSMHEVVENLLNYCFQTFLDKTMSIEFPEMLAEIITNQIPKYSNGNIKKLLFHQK
Chain of Cytochrome P450 2C19 (Homo sapiens) (P33261 whole entry, looked up): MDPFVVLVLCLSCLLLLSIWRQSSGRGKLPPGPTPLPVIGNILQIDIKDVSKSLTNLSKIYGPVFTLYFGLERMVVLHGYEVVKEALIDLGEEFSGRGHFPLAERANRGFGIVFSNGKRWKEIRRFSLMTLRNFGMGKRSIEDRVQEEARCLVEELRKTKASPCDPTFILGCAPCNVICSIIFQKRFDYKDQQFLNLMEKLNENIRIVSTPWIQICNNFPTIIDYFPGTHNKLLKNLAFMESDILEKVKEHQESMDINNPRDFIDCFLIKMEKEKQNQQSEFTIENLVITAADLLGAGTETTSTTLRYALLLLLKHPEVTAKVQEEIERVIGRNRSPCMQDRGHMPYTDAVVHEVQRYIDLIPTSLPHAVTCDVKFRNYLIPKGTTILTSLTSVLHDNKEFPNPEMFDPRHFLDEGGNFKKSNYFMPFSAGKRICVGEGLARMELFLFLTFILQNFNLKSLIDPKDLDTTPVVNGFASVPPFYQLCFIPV
Chain of Cytochrome P450 2D6 (Homo sapiens) (P10635 whole entry, looked up): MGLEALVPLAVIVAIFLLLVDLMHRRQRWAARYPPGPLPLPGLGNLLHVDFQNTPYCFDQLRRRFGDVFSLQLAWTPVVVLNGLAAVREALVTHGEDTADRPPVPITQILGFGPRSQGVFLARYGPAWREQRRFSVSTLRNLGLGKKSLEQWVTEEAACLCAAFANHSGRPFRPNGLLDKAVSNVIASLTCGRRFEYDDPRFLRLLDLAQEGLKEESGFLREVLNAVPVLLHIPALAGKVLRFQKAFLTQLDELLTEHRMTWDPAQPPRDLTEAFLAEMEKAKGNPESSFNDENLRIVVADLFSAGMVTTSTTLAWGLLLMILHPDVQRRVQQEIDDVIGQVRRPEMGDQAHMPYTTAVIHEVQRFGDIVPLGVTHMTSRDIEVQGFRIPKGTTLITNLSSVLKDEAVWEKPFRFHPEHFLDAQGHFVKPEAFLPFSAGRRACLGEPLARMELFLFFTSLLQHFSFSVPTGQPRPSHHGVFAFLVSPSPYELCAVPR
Chain of 3',5'-cyclic-AMP phosphodiesterase 4B (Homo sapiens) (Q07343 whole entry, looked up): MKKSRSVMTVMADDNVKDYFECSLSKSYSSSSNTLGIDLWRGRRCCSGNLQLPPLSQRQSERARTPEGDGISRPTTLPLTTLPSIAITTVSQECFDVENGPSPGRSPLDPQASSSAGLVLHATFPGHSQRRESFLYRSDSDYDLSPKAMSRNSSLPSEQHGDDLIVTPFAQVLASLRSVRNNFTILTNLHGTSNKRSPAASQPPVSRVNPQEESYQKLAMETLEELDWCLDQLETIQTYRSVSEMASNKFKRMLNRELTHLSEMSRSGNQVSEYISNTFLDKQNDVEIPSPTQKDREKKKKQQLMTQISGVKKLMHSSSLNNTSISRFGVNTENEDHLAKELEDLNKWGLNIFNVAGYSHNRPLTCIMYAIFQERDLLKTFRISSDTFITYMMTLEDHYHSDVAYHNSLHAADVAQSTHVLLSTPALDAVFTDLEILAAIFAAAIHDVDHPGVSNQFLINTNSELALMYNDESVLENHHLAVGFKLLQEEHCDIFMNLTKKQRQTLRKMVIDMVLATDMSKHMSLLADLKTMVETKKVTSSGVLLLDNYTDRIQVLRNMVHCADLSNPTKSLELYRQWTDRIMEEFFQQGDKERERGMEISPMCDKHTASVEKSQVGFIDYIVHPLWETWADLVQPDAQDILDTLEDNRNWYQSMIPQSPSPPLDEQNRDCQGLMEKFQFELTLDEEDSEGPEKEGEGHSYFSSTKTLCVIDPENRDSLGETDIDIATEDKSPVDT
Chain of Cytochrome P450 3A4 (Homo sapiens) (P08684 whole entry, looked up): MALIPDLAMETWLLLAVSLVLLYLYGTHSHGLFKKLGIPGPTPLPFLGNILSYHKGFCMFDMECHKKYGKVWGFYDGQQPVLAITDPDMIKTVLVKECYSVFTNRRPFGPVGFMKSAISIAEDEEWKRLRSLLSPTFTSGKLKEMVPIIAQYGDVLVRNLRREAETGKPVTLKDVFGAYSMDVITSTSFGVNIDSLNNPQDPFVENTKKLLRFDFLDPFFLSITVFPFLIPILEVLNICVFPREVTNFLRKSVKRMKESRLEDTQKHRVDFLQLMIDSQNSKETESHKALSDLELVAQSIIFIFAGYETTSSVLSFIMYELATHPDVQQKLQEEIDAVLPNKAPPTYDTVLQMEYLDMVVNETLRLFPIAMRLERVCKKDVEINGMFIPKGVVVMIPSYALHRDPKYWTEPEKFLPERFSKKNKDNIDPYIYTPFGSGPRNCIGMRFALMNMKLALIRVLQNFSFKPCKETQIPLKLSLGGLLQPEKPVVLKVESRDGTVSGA

Compound | Potency [1] | Potency [2] [µM] | outcome [3] | outcome [4] | Potency [5] | Potency [6] | Potency [7] | Potency [8]
CN1C[C@H](CO)C=C2c3cccc4[nH]cc(c34)C[C@H]21 | > 46 µM | > 46 | inactive | inactive | 0.0251 µM (active) |  |  | 
COc1cc2c(cc1OC)-c1c(O)c(OC)cc3c1[C@@H](C2)N(C)CC3 | > 46 µM | > 46 | inactive | inactive | 15.8 µM (active) | inactive |  | 
Oc1cc2c(cc1O)[C@H]1c3ccccc3CN[C@H]1CC2 | > 46 µM | > 46 |  | inactive |  |  |  | 
C=C[C@@H]1CN2CC[C@H]1C[C@H]2[C@@H](O)c1ccnc2ccccc12 | > 46 µM | > 46 | inactive |  | 0.1 µM (active) | inactive | inactive | 
C[C@H]1CC[C@@H]2[C@@H](C)C(=O)O[C@H]3O[C@@]4(C)CC[C@@H]1[C@]32OO4 | > 46 µM | > 46 | inactive | inactive |  |  |  | 
CCCCCCCCCCCCCC(=O)O[C@H]1[C@@H](C)[C@@]2(O)[C@@H](C=C(CO)C[C@]3(O)C(=O)C(C)=C[C@@H]23)C2C(C)(C)[C@]21OC(C)=O (stereo partly drawn) | > 46 µM | > 46 | inactive |  |  |  |  | inactive
O=c1ccc2cc(O[C@@H]3O[C@@H](CO)[C@@H](O)[C@@H](O)[C@H]3O)c(O)cc2o1 | > 46 µM | > 46 | inactive | inactive |  |  |  | 
C=C[C@@H]1CN2CC[C@@H]1C[C@H]2[C@H](O)c1ccnc2ccccc12 | > 46 µM | > 46 | inactive | inactive | 3.98 µM (active) | inactive | inactive | 
C[C@@H]1CCC/C=C\[C@H]2C[C@H](O)C[C@@H]2[C@H](O)/C=C\C(=O)O1 | > 46 µM | > 46 | inactive | inactive | inactive | inactive | inactive | 
COC[C@H]1OC(=O)c2coc3c2[C@@]1(C)C1=C(C3=O)[C@H]2CCC(=O)[C@@]2(C)C[C@H]1OC(C)=O | 0.838 µM (active) | > 46 | inactive | inactive |  |  |  | inactive
COc1cc2c(cc1O)CCN[C@H]2C | > 46 µM | > 46 | inactive |  |  | inactive | inactive | 
CC[C@@H]1CN2CC[C@@H]1C[C@H]2[C@@H](O)c1ccnc2ccc(OC)cc12 | > 46 µM | > 46 | inactive |  | 0.0016 µM (active) | inactive | inactive | 
C[C@@H]1O[C@@H](O[C@H]2C[C@@H](O)[C@]3(CO)[C@@H]4[C@@H](O)C[C@]5(C)[C@H]([C@@H]6COC(=O)C6)CC[C@@]5(O)[C@H]4CC[C@@]3(O)C2)[C@H](O)[C@H](O)[C@@H]1O | > 46 µM | > 46 |  | inactive |  |  |  | 
CC[C@H](CO)NC(=O)[C@H]1C=C2c3cccc4[nH]cc(c34)C[C@H]2N(C)C1 | > 46 µM | > 46 | inactive | inactive |  |  |  | 
O=c1cccc2n1C[C@H]1C[C@@H]2CN(CCO)C1 | > 46 µM | > 46 | inactive | inactive | inactive | inactive | inactive | 
CC1=CC(=O)C2=C(C)C[C@H](O)[C@@H]3[C@@H](OC(=O)[C@H]3C)[C@H]12 | > 46 µM | > 46 | inactive |  | inactive | inactive | inactive | 
CCCCCC[C@H]1C(=O)O[C@@H](C)[C@H](NC(=O)c2cccc(NC=O)c2O)C(=O)O[C@@H](C)[C@@H]1OC(=O)CC(C)C | > 46 µM | > 46 | inactive |  | inactive |  | inactive | 
OC[C@H]1CCCN2CCCC[C@@H]12 | > 46 µM | > 46 | inactive | inactive | inactive | inactive | inactive | 
CC(C)(C)[C@@]1(O)C[C@@H]2OC(=O)C[C@@]23C(=O)O[C@H]2OC(=O)[C@@H](O)[C@]231 | > 46 µM | > 46 | inactive | inactive | inactive | inactive | inactive | 
C[C@@]12CCC[C@](C)(C(=O)O)[C@@H]1CCc1ccc(O)cc12 | > 46 µM | > 46 | inactive |  | inactive | inactive | inactive | 
OC(Cc1ccccc1)(c1ccccc1)C1CN2CCC1CC2 (stereo not drawn) | > 20.6 µM |  |  |  |  |  |  | 
CN1CCC(OC(=O)C2c3ccccc3Oc3ccccc32)CC1 | > 20.6 µM |  |  |  |  |  |  | 
Oc1cc2c(cc1O)[C@H]1c3ccccc3CN[C@@H]1CC2 | > 46 µM | > 46 | inactive | inactive |  |  |  | 
CCOc1ccc(-n2c(O)c(C=Nc3ccc(N(CC)CC)cc3)c(=O)[nH]c2=O)cc1 | > 20.6 µM |  |  |  |  |  |  | 
CC(C)C[C@H]1C(=O)N2CCC[C@@H]2[C@]2(O)O[C@](NC(=O)[C@H]3C=C4c5cccc6[nH]cc(c56)C[C@H]4N(C)C3)(C(C)C)C(=O)N12 | > 46 µM | > 46 |  | inactive | inactive |  |  | 
